Assay [1] in a line: AP1 Signaling Pathway (AID 357; active = well fitted curve in either direction with a large enough effect, not every such curve was filed as active;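 note: ME-180 reporter cells stimulated with EGF at its EC50 level; % is set by controls: 0 for no effect and ±100 for the full control effect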). The settings on record: ME-180 AP-1-bla reporter, EGF-induced, beta-lactamase ratio, 5 h; at 38 µM (top of the series). Put shortly: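 Titration-series screen for positive or negative modulators of EC50 EGF-induced signaling in ME-180 cells carrying an AP-1-driven beta-lactamase reporter. After 5 hours at 37 degrees Celsius, CCF4 460nm/530nm emission ratio gave %Activity; AC50 values derived.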

The target of assay [2] is Cytochrome P450 1A2 (Homo sapiens) (UniProt P05177). Description: p450-cyp1a2 (AID 410; calls by dose curve; note: potency is the fitted concentration of half-maximal effect). The settings on record: recombinant CYP1A2, luciferin-ME demethylation, luminescence; series mostly up to 57 µM. The procedure, abridged: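 Read-out is luminescence from luciferin produced by CYP1A2 demethylation of Luciferin-ME (100uM, at Km). Detection reagent stopped the 60 min NADPH-dependent reaction; signals were normalized to 57 uM furafylline.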

Assay [3] is described as follows: NFAT Signaling Pathway (AID 444; active = well fitted curve in either direction with a large enough effect, not every such curve was filed as active;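 note: carbachol stimulus at about its EC50 of 1 µM final; % is set by controls: 0 for no effect and ±100 for the full control effect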). The settings on record: Jurkat NFAT-bla M1, carbachol, beta-lactamase ratio, 5 h; at 38 µM (top of the series). Put shortly:
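Read-out: CCF4 FRET ratio (460 nm/530 nm) after 1 h RT dye loading, used for %activity and AC50 from titration series. Cells: Jurkat NFAT-β-lactamase/M1 line, treated with compound plus 1 uM carbachol for 5 h, 37 °C.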

The nature of assay [4]: Stat Signaling Pathway (AID 446; active = well fitted curve in either direction with a large enough effect, not every such curve was filed as active;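 note: ME-180 cervical cancer cells given 40 pM IL-6 alongside compound; SIE-controlled beta-lactamase reporter measured as 460/530 nm FRET emission ratio; % is set by controls: 0 for no effect and ±100 for the full control effect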). The settings on record: ME-180 (cervical carcinoma) SIE beta-lactamase reporter, IL-6 stimulated, 5 h; at 38 µM (top of the series). Put shortly: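 FRET read-out (405 nm excitation, 460/530 nm emission) of a beta-lactamase reporter under a STAT-inducible element in ME-180 cervical carcinoma cells. Cells with compound receive 40 pM IL-6 for 5 h. Values are normalised to AC90 stimulation and AC90 JAK-inhibitor controls.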

In assay [5] the target is Glucocorticoid receptor (Homo sapiens) (UniProt P04150). Description: GR-GFP Redistribution (AID 450;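 active = compounds whose dose series gives a full or clear partial fitted curve of increased nuclear translocation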; note: potency is the fitted concentration of half-maximal effect). The settings on record: U2OS GR-GFP nuclear translocation, laser cytometry, 2 h.
Assay [6] shares this target. The assay can be described thus: GR-EFC Redistribution (AID 451; calls by dose curve; note: potency is the fitted concentration of half-maximal effect). The settings on record: CHO-K1 GR-EFC translocation, beta-gal luminescence, 2 h. Put shortly: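 Translocation of GR-ED fusion to nuclear EA restores b-gal, read by luminescence after 1 h room-temperature detection. Engineered CHO-K1 biosensor cells, 1,000/well, exposed 2 h at 37 C to titrations up to 46 uM final.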

Assay [7] concerns the target Mitogen-activated protein kinase 10 (Mus musculus) (UniProt Q61831). Description: JNK3 AlphaScreen Assay (AID 530; active = well fitted curve in either direction with a large enough effect, not every such curve was filed as active;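 note: kinase came from lysate of stimulated human HepG2 cells; signal reports phosphorylation of biotinylated GST-cJun 1-79 at Ser73 with 10 µM ATP; % is set by controls: 0 for no effect and ±100 for the full control effect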). The settings on record: JNK3 lysate, c-Jun phosphorylation; series mostly up to 57.1 µM. The procedure, abridged: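 Kinase buffer: 20 mM Tris-HCl pH 7.6, 10 mM MgCl2, 1 mM DTT, 0.1 mM Na3VO4, 0.01% Tween-20; ATP 10 uM. Substrate biotin-GST-cJun(1-79), enzyme from activated HepG2 lysates. Detection by Ser73 phospho-antibody AlphaScreen.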
On the technique in general: Alpha assays give light when donor and acceptor beads are brought close together.

The target in assay [8] is 3',5'-cyclic-AMP phosphodiesterase 4B (Homo sapiens) (UniProt Q07343). The assay can be described thus: qHTS Assay for Inhibitors of PDE-IV (AID 607; active = well fitted activation curve with a large enough effect in the main read-out, with a control signal flat, not every such curve was filed as active; note: % of control where 0% means no effect). The settings on record: HEK293 ACTOne CNG channel cells, membrane potential fluorescence; series mostly up to 22.9 µM. Put shortly:
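Cell-based read-out of cAMP via a modified cyclic nucleotide-gated channel and membrane potential dye (535/590 nm) in HEK293 cells expressing PDE4 endogenously. Compounds tested up to 22.9 uM final; 100 uM RO 20-1724 reference.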
For orientation: In qHTS, concentration-response curves come from the screen itself.

Assay [9] deals with Guanine nucleotide-binding protein G(i) subunit alpha-1 (Homo sapiens) (UniProt P63096). The assay can be described thus: qHTS Assay for Inhibitors of RGS12 GoLoco Motif Activity (Green Fluorophore) (AID 879).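 Note: 0% = labeled peptide with Gαi1 and full inhibition = labeled peptide alone without protein; negative values mean loss of peptide binding seen as reduced polarization.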 The settings on record: Galphai1/FITC-RGS12 GoLoco peptide, fluorescence polarization; series mostly up to 57.1 µM. Put shortly: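 A drop in FITC polarization marked displacement of the FITC-tagged RGS12 GoLoco peptide (10 nM) from Gαi1 (50 nM). Compounds were incubated 10 min at room temperature in Tris pH 7.5 buffer containing 150 mM NaCl, 0.1 mM GDP and 0.05% NP40; unlabeled peptide titration served as control.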

Assay [10] can be described thus: qHTS Assay for Identification of Small Molecule Agonists for Thrombopoietin (TPO) Signaling Pathway (AID 917). Note: % is set by controls: 0 for no effect and ±100 for the full control effect. The settings on record: TPO signaling pathway reporter cells, agonist qHTS, stimulated with TPO at its EC50; series mostly up to 38.5 µM. The procedure, abridged:
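Luciferase reporter (Glycoprotein IIb promoter) in IL-3-deprived Ba/F3 cells carrying human TPO receptor; compounds co-added with 26 pM TPO, incubated 24 h, 37 C. Steadylite luminescence measured after 10 min.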

The target of assay [11] is Muscarinic acetylcholine receptor M1 (Rattus norvegicus) (UniProt P08482). Description: qHTS Assay for Antagonists of Acetylcholine Muscarinic M1 Receptor: Kinetic Measurement of Intracellular Calcium Response (AID 943).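 Note: Fluo-4 calcium signal as peak divided by basal fluorescence over 4 min; nearly all actives have a fitted effect of over 75% in size.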 The settings on record: M1-expressing cells, kinetic intracellular calcium fluorescence; series mostly up to 35.3 µM. The procedure, abridged:
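Quantitative HTS in CHO-M1 (rat receptor) cells: 10 min compound exposure ahead of 100 nM carbachol, Fluo-4 fluorescence followed 4 min, value expressed as peak-to-basal ratio.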

For assay [12] the target is unchanged. The assay can be described thus: qHTS Assay for Antagonists of Acetylcholine Muscarinic M1 Receptor: Measurement of IP-One Response (AID 944). Note: nearly all actives have a fitted effect of over 75% in size. The settings on record: CHO-M1 cells, IP-One HTRF, antagonist mode; series mostly up to 46.1 µM. The procedure, abridged: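 Antagonism was measured as loss of carbachol-driven (EC80) IP1 accumulation in CHO cells carrying rat M1, using a homogeneous IP-One TR-FRET kit read at 620 and 665 nm.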

Assay [13] concerns the target Pyruvate kinase (Leishmania mexicana) (UniProt Q27686). Description: qHTS Validation Assay for Inhibitors of Leishmania Mexicana Pyruvate Kinase (AID 945).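 Note: 0% = DMSO only neutral control wells.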 The settings on record: purified L. mexicana pyruvate kinase, enzyme activity, E451W mutant enzyme; series mostly up to 57.5 µM. Put shortly:
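Mutant LmPYK (E451W), 0.2 nM, plus 0.5 mM PEP and 0.1 mM ADP in 50 mM imidazole pH 7.2 containing 0.01% Tween 20 and 0.05% BSA. Incubated 1 h at room temperature; luminescence via PKLight, normalized to DMSO.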

In assay [14] the target is Alpha-galactosidase A (Homo sapiens) (UniProt P06280). The assay can be described thus: Counterscreen for Glucocerebrosidase Inhibitors: qHTS Assay for Human alpha-Galactosidase at pH 4.5 (AID 992). Note: 0% is about no effect. The settings on record: purified enzyme, fluorogenic substrate; series mostly up to 76.9 µM. Put shortly: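 Fluorogenic 1536-well qHTS at pH 4.5 (citrate, Tween-20): 2 nM enzyme, 80 uM 4-MU-alpha-galactoside, 20 min room temperature, NaOH/glycine stop. Titration 0.7 nM to 77 uM, data normalized to no-enzyme and full-activity controls, Hill-fitted AC50.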
Background: Counterscreens check selectivity or assay interference.

The target of assay [15] is alpha-glucosidase (Oryza sativa, rice) (UniProt Q653V4). The assay can be described thus: Counterscreen for Glucocerebrosidase Inhibitors: qHTS Assay for Rice alpha-Glucosidase at pH 5.0 (AID 997).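 Note: 0% = full activity with enzyme and -100% = basal without enzyme.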 The settings on record: rice alpha-glucosidase enzyme activity; series mostly up to 76.9 µM. The procedure, abridged:
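Endpoint fluorogenic assay at pH 5.0: compounds (0.7 nM to 77 uM) titrated against 4 nM rice enzyme and 400 uM 4-MU-alpha-glucoside for 20 min at room temperature; NaOH/glycine stop, read ex 365/em 440 nm, Hill-fitted AC50.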

Assay [16] in a line: qHTS Assay for Lipid Storage Modulators (AID 1519; calls by dose curve). The settings on record: Drosophila S3 cells, BODIPY lipid droplet/cell ratio, laser cytometry, cells loaded with oleic acid. Put shortly:
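Cells seeded at 5,000 per well were treated with compounds over a concentration series and loaded with oleic acid (400 uM, as added). Lipid droplet fluorescence (488 nm excitation, 500-530 nm channel) was read by laser-scanning cytometry and normalized to 20 uM Triacsin C.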

SMILES strings stand for the structures. Inconclusive results are not listed. Activity calls are given as the source filed them. Unless noted, calls come from the whole dose curve; as a rule, active = well fitted curve in the direction sought with a large enough effect; inconclusive = small, poorly fitted or top-dose-only effect, or another doubt; inactive = no such curve, though single readings can be large; an effect the other way counts as inactive or inconclusive.

Chain of Glucocorticoid receptor (Homo sapiens) (P04150 whole entry, looked up, the tested form may be a part): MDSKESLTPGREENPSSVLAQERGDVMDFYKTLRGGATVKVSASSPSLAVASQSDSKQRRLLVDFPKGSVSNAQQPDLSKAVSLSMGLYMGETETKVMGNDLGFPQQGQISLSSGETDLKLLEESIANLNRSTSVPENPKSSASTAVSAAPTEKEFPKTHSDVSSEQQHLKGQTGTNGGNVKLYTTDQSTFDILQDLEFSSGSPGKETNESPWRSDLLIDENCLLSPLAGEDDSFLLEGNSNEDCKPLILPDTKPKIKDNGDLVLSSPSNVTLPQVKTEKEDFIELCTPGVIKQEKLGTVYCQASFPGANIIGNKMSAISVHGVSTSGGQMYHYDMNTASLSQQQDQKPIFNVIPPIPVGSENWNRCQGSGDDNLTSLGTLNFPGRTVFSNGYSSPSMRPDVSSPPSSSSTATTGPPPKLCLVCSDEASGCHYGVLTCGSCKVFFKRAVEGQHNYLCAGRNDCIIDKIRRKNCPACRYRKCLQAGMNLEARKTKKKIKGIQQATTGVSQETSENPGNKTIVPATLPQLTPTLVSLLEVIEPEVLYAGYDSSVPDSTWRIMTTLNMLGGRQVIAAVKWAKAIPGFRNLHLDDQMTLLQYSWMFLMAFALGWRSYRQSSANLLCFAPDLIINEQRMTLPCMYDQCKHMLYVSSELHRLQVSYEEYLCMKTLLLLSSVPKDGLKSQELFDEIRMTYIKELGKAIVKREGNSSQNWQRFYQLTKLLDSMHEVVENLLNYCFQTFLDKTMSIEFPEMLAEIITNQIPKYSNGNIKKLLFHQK
Chain of Muscarinic acetylcholine receptor M1 (Rattus norvegicus) (P08482 whole entry, looked up): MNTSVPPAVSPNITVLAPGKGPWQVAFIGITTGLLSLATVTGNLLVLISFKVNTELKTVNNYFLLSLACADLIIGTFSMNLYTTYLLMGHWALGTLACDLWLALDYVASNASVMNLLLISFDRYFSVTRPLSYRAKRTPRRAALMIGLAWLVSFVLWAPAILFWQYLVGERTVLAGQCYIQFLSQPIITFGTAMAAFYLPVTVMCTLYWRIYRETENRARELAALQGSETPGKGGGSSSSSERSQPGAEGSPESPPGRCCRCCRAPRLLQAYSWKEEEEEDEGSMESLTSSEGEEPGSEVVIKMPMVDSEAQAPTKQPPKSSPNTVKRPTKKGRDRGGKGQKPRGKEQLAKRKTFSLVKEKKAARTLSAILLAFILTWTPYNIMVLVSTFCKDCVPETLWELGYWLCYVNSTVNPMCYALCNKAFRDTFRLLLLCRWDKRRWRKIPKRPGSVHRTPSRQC
Chain of Pyruvate kinase (Leishmania mexicana) (Q27686 2-499 E452W): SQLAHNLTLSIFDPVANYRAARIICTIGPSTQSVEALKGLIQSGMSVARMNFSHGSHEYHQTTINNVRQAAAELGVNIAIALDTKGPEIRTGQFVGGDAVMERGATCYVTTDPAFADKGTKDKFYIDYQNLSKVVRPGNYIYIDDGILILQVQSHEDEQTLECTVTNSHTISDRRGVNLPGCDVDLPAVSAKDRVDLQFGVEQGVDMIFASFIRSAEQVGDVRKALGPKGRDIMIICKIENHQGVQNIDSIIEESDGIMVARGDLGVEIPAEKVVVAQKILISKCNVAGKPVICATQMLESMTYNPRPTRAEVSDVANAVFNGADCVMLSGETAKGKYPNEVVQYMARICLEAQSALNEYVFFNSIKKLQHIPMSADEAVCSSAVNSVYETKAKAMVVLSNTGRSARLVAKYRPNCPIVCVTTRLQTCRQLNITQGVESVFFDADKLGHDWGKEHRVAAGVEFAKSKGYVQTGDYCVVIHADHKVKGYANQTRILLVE
Chain of 3',5'-cyclic-AMP phosphodiesterase 4B (Homo sapiens) (Q07343 whole entry, looked up): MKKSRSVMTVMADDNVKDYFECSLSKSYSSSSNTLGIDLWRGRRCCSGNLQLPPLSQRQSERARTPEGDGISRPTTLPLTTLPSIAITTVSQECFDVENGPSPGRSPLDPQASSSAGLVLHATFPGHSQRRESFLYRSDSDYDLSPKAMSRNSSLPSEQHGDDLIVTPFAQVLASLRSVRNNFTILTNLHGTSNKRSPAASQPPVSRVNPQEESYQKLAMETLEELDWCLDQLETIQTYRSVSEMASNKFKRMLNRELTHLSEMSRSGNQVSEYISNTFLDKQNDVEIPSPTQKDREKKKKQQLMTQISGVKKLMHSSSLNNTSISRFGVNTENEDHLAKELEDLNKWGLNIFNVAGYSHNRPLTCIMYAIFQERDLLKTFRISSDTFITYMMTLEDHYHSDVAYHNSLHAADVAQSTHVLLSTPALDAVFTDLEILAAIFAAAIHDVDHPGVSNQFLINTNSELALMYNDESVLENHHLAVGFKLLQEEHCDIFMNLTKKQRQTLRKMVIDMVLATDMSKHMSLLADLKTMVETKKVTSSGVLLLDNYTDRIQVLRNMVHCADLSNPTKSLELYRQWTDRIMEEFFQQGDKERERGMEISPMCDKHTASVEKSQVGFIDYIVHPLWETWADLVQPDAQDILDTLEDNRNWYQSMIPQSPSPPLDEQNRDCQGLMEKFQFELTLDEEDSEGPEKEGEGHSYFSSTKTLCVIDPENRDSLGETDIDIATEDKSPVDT
Chain of Cytochrome P450 1A2 (Homo sapiens) (P05177 whole entry, looked up): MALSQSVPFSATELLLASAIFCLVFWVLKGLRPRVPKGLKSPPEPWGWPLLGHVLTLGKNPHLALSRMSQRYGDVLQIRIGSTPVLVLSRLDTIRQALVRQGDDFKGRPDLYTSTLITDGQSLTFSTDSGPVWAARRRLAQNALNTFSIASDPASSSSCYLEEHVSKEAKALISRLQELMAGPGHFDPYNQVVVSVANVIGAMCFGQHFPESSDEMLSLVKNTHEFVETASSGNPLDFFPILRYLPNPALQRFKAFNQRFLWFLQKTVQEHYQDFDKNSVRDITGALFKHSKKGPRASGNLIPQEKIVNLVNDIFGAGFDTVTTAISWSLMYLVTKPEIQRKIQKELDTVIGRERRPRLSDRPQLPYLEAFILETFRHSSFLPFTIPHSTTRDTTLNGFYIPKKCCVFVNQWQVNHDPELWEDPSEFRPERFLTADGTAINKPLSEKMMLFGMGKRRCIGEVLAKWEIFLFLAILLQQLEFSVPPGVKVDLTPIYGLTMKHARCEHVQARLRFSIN
Chain of Guanine nucleotide-binding protein G(i) subunit alpha-1 (Homo sapiens) (P63096 whole entry, looked up): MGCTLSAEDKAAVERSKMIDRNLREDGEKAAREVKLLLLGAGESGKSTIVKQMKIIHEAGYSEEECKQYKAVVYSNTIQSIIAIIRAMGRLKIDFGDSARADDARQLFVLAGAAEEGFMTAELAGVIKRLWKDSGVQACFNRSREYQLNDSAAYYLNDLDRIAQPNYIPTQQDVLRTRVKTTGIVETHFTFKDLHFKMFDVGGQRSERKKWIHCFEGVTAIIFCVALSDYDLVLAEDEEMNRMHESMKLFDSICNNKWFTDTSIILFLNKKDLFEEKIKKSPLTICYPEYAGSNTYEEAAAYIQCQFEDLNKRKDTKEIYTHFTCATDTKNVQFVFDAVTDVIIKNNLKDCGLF
Chain of Alpha-galactosidase A (Homo sapiens) (P06280 whole entry, looked up): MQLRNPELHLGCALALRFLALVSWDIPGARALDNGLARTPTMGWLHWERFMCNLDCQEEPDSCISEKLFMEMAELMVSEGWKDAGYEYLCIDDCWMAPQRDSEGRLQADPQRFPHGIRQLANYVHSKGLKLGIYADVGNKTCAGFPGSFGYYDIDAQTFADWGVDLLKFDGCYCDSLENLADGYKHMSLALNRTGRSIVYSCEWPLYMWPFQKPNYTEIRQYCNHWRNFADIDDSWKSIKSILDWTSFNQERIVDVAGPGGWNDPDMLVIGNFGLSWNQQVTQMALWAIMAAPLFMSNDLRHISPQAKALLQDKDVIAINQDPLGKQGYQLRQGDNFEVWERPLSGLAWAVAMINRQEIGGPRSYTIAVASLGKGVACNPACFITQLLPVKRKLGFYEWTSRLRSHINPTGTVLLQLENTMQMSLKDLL

Consider `COc1ccccc1NC(=O)Nc1nc(-c2cccnc2)nc2ccccc12`, for which the activity change, negative = inhibition in [1] was 12.1% (inactive); in assay [3], 4.7% (inactive); in assay [16] (at 57.5 µM (top of the series)), -0.716% (inactive). Further, the Potency in assay [2] was 2.51 µM (active); in assay [5], > 46 µM (inactive); in assay [6], > 46 µM (inactive). The activity, negative = inhibition in assay [4] was 4.21% (inactive). The Potency entry in assay [7], in [8], in [10], in assay [11], in assay [12] and in assay [13] was “inactive” each time. In addition, the call in [9], in [14] and in [15] was inactive. The max response in [16] (measured here: cell count channel max response) is -30.6%; in assay [16] (measured here: lipid channel max response), -29%.
